Measured values: PubChem BioAssay
Calls of active or inactive are those of the source.

Experiments:
[1] = tested on: Plasmodium falciparum Sir2 (PF13_0152, Sir2A); assay: Plasmodium falciparum Sir2A binding compounds – biochemical, small-molecule microarray, 635 nm fluorescence, primary screen (AID 1098); conditions: fluorescence 635 nm, higher = more signal;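 note: score merges spot fluorescence intensity with its signal-to-noise ratio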
[2] = probe aDKK1 binding to arrayed compounds – biochemical, biotinylated probe, 635/667 nm fluorescence, primary screen (AID 1099); conditions: small-molecule microarray, higher = more signal;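 note: score merges 667nm spot fluorescence with signal to noise across triplicate slides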
[3] = probe aCHRDL2 binding to arrayed compounds – biochemical, biotinylated probe, 635/667 nm fluorescence, primary screen (AID 1100); conditions: small-molecule microarray, higher = more signal
[4] = change in splice reporter luminescence, either direction, cell-based, HEK293, spliceosome inhibition project, primary screen (AID 1101); conditions: HEK293 splicing luciferase reporter, 24 h, higher = more signal, called active from +8 up or from −8 down;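 note: HEK293 cells carrying a splicing-competent luciferase reporter gene; test concentration not given here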
[5] = biological target: Fibroblast growth factor 10 (Homo sapiens) (UniProt O15520); assay: compounds binding fibroblast growth factor 10 – biochemical, small-molecule microarray, 635 nm fluorescence, primary screen (AID 1102); conditions: FGF10 binding, fluorescence 635 nm, higher = more signal
Sequence of Fibroblast growth factor 10 (Homo sapiens) (O15520 whole entry, looked up): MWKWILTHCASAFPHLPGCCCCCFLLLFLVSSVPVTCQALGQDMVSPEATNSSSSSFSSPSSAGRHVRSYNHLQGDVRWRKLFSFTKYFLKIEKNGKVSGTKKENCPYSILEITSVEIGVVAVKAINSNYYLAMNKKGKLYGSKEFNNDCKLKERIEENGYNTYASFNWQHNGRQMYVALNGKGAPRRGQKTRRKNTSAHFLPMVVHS

[6] = tested on: glycogen synthase kinase-3 (GSK3A per assay name; protocol says GSK3B); assay: compounds binding glycogen synthase kinase-3 – biochemical, small-molecule microarray, 635 nm fluorescence, GSK3A, primary screen (AID 1103); conditions: fluorescence 635 nm, higher = more signal; note: the record names both GSK3A and GSK3B
[7] = biological target: Epidermal growth factor receptor (Homo sapiens) (UniProt P00533); assay: compounds binding epidermal growth factor receptor – biochemical, small-molecule microarray, 635 nm fluorescence, primary screen (AID 1104); conditions: EGFR binding, higher = more signal;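 note: score merges 667 nm emission intensity with spot signal to noise over triplicate slides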
Sequence of Epidermal growth factor receptor (Homo sapiens) (P00533 whole entry, looked up): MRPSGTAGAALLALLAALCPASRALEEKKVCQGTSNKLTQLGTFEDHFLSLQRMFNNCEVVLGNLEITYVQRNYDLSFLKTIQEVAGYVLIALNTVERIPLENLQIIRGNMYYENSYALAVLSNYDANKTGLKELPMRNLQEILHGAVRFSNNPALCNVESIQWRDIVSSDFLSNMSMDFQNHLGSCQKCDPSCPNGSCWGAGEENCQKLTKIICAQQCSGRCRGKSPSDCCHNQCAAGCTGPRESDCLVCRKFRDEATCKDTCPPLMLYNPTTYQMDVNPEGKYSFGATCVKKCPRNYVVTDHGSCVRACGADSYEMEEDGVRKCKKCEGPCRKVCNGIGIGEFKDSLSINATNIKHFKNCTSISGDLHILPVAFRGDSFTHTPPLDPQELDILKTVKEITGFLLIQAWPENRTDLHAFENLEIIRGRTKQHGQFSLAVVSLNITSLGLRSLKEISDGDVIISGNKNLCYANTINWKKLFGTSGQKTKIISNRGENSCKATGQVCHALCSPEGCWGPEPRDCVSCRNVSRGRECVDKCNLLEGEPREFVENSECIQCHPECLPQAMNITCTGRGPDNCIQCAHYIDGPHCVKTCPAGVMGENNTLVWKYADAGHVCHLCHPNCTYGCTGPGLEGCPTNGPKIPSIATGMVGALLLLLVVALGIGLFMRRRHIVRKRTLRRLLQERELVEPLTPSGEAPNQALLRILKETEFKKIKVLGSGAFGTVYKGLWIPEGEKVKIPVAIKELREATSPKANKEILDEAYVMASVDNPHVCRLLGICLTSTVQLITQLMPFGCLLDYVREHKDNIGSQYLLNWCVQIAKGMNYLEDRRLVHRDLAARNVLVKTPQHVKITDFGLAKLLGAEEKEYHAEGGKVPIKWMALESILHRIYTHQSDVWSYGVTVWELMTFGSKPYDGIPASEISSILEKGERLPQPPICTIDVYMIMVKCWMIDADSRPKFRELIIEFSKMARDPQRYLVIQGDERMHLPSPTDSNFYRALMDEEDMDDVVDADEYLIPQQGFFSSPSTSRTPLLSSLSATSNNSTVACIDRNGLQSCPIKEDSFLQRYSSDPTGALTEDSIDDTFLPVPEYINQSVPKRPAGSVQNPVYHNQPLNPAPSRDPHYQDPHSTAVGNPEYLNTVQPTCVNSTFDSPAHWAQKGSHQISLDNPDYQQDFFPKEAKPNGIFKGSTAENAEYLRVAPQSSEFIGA

[8] = biological target: Follistatin-related protein 3 (Homo sapiens) (UniProt O95633); assay: compounds binding follistatin-related protein 3 – biochemical, small-molecule microarray, 635 nm fluorescence, primary screen (AID 1105); conditions: FSTL3 binding, higher = more signal;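 note: score merges emission near 667 nm and signal to noise per printed spot across three slides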
Sequence of Follistatin-related protein 3 (Homo sapiens) (O95633 whole entry, looked up): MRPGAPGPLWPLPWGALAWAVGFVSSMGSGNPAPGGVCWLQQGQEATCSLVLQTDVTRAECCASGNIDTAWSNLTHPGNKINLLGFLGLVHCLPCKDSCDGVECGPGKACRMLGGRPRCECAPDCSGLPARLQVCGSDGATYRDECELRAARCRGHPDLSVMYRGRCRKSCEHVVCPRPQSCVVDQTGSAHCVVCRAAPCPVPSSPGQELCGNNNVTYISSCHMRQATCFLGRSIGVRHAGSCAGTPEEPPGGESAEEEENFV

[9] = biological target: Dickkopf-related protein 1 (Homo sapiens) (UniProt O94907); assay: small molecules binding DKK1 protein – biochemical, small-molecule microarray, 635 nm fluorescence scan, primary screen (AID 1106); conditions: higher = more signal;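 note: score merges emission near 667 nm with signal to noise over three replicate slides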
Sequence of Dickkopf-related protein 1 (Homo sapiens) (O94907 whole entry, looked up): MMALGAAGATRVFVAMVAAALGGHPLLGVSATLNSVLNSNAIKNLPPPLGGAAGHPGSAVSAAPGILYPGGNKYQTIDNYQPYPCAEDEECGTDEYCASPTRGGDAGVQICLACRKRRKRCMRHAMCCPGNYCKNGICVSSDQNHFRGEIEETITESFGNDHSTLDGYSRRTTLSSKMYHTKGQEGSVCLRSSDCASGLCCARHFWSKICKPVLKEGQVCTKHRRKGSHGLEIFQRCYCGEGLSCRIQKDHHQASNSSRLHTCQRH

[10] = tested on: Inhibin beta A chain (activin A); assay: small molecules binding activin A – biochemical, small-molecule microarray, 635 nm fluorescence scan, primary screen (AID 1107); conditions: INHBA, higher = more signal;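 note: mouse activin A protein probed at 4.33 µg/mL on printed slides; score merges bound-protein fluorescence near 667 nm with spot signal-to-noise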
[11] = tested on: Human papillomavirus type 1a protein E7 (residues 44-93); assay: small molecules binding HPV E7 44-93 – biochemical, small-molecule microarray, residues 44-93, 635 nm fluorescence, primary screen (AID 1108); conditions: fluorescence 635 nm, higher = more signal;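 note: E7 fragment applied at 1 µg/mL in TBST for 1 h at 4 C; score combines spot fluorescence with its signal to noise ratio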
[12] = hepatitis C replication reporter changes, two-sided – Huh7 cells, luciferase reporter, HCV replication inhibitor project, primary screen (AID 1109); conditions: Huh7 HCV replicon luciferase reporter, 48 h; higher = more signal;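 note: huh7 hepatoma cells harbouring a luciferase neomycin HCV replicon reporter; luciferase luminescence as measure of HCV replicon replication; test concentration not given here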
[13] = biological target: Left-right determination factor 2 (Homo sapiens) (UniProt O00292); assay: small molecules binding LEFTY2 protein – biochemical, small-molecule microarray, 635 nm fluorescence scan, primary screen (AID 1110); conditions: higher = more signal
Sequence of Left-right determination factor 2 (Homo sapiens) (O00292 whole entry, looked up): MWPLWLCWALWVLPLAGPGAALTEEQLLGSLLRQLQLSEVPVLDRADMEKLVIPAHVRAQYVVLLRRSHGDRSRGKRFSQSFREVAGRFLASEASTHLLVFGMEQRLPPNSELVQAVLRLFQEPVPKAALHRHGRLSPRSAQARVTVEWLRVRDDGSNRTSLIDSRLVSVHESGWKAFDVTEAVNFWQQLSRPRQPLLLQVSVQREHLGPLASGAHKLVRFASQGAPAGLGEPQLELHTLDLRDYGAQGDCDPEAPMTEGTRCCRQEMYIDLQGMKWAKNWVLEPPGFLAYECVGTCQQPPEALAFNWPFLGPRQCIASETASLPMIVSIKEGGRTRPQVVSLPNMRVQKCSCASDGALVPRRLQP

[14] = biological target: Calmodulin-1 (Homo sapiens) (UniProt P0DP23); assay: small molecules binding calmodulin-1 with EGTA – biochemical, small-molecule microarray, Cy5-labelled CALM1, profiling panel (AID 1111); conditions: Cy5-CALM1 binding fluorescence, higher = more signal;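 note: labelled calmodulin applied in Tris saline Tween buffer holding calcium plus EGTA and DTT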
[15] = biological target: Calmodulin-1 (Homo sapiens) (UniProt P0DP23); assay: small molecules binding Ca-loaded calmodulin-1 – biochemical, small-molecule microarray, Cy5-labelled CALM1, plus calcium, artefact control for SMM control-protein annotation, profiling panel (AID 1112); conditions: Cy5-CALM1 binding fluorescence, higher = more signal;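 note: score merges spot fluorescence with signal to noise from triplicate slides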
[16] = probe aWnt5a binding to arrayed compounds – biochemical, biotinylated probe, 635/667 nm fluorescence, primary screen (AID 1113); conditions: small-molecule microarray, higher = more signal;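 note: score merges 667 nm fluorescence intensity with signal-to-noise per printed feature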
[17] = probe aShh binding to arrayed compounds – biochemical, biotinylated probe, 635/667 nm fluorescence, primary screen (AID 1114); conditions: small-molecule microarray, higher = more signal;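 note: probe is biotin-labelled aShh protein from a stem cell growth factor screen; measures binding of labelled protein to compounds printed on the slide; score merges feature fluorescence at 667 nm with signal-to-noise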
[18] = probe aNog binding to arrayed compounds – biochemical, biotinylated probe, 635/667 nm fluorescence, primary screen (AID 1115); conditions: small-molecule microarray, higher = more signal;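 note: probe is biotinylated aNog protein used at 0.15 µg/mL for 1 h at 4 C; z-score combines 667 nm fluorescence of each spot with its signal to noise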
[19] = biological target: Torsin-1A-interacting protein 1 (Homo sapiens) (UniProt Q5JTV8); assay: compound microarray binding of lysate hLAP1 – cell lysate, small-molecule microarray, COS7 lysate, 635/667 nm fluorescence, primary screen (AID 1116); conditions: 635 nm fluorescence, higher = more signal
Sequence of Torsin-1A-interacting protein 1 (Homo sapiens) (Q5JTV8 whole entry, looked up): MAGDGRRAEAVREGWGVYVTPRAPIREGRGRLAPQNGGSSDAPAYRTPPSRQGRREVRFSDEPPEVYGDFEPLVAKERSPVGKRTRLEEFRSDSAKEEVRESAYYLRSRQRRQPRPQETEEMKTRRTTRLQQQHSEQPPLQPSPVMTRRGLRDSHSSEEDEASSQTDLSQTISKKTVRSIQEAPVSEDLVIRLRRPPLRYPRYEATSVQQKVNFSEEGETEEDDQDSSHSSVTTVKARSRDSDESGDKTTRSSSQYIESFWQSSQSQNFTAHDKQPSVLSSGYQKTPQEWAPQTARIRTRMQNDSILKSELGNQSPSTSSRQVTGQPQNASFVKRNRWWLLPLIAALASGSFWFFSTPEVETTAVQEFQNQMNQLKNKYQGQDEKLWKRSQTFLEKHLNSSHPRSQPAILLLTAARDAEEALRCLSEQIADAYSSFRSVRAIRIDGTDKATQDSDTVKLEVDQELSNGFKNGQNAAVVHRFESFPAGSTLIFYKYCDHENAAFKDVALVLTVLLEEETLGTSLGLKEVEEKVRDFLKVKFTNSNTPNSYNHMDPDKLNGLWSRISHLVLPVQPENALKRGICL

[20] = biological target: Alpha-bungarotoxin (Bungarus multicinctus) (UniProt P60615); assay: compounds binding labelled alpha-BTX control protein – biochemical, small-molecule microarray, Alexa647 label, 635/667 nm fluorescence, artefact control for SMM control protein annotation, profiling panel (AID 1117); conditions: alpha-BTX-A647 binding fluorescence, higher = more signal
Sequence of Alpha-bungarotoxin (Bungarus multicinctus) (P60615 whole entry, looked up): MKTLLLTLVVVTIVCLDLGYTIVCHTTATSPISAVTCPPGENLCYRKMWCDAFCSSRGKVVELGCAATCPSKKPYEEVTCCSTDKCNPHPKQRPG

Row | Structure (SMILES) | composite z-score [1] | composite z-score [2] | composite z-score [3] | z-score [4] | composite z-score [5] | composite z-score [6] | composite z-score [7] | composite z-score [8] | composite z-score [9] | composite z-score [10] | composite z-score [11] | z-score [12] | composite z-score [13] | composite z-score [14] | composite z-score [15] | composite z-score [16] | composite z-score [17] | composite z-score [18] | composite z-score [19] | composite z-score [20]
1 | CN(C)CCCCCCNC(=O)[C@H]1C[C@H]2C(=O)N3CCC[C@H]3C(=O)N2[C@H]1c1ccc(O)cc1 | 1.42 | 0.11 | 0.0341 | -0.8 (inactive) | 1.28 | 1.35 | 1.6 | 1.44 | 1.25 | 1.08 | 1.12 | 1.42 | 1.44 | -1.17 | -2.33 | -0.0598 | 0.178 | 0.0459 | 1.29 | 0.73
2 | COC(=O)[C@@]1(Cc2ccc(F)cc2)[C@H]2c3cc(C(=O)N(C)C)n(Cc4ccc(Cl)c(C(F)(F)F)c4)c3C[C@H]2CN1C(=O)c1ccccc1 | 0.546 | 1.6 | 1.46 | -2.25 (inactive) | 0.336 | 1.31 | 0.175 | 0.923 | -0.473 | 0.651 | 0.199 | -2.11 | -0.401 | 2.75 | 1.63 | -0.101 | -0.0578 | -0.222 | 2.41 | 2.36
3 | CC(C)C[C@@H]1NC(=O)[C@@H]2C[C@H](C(=O)NCc3ccc(F)cc3)[C@H](c3cccc(OCCO)c3)N2C1=O | 1.52 | -0.23 | 0.0811 | -0.177 (inactive) | 1.2 | 0.615 | 0.284 | 0.946 | 0.322 | -0.19 | 0.0179 | -0.992 | 0.0533 | 0.217 | 0.0115 | -0.31 | 0.147 | -0.0315 | 0.172 | -0.41
4 | CC(C)NC(=O)[C@@]1(c2ccc([N+](=O)[O-])cc2)CC(=O)N(C2CCCCC2)[C@@H]1c1ccc(CO)cc1I | 1.04 | 0.719 | 0.902 | 0.61 (inactive) | -0.0505 | 0.406 | -0.527 | -0.573 | -0.566 | -0.524 | 0.621 | -2.16 | -0.159 | 0.249 | 0.272 | 0.0375 | -0.189 | 0.176 | 0.707 | -0.174
5 | COC(=O)[C@H](Cc1ccccc1)N[C@@H](/C=C/C1CC1)[C@H](O)Cc1ccccc1 | 1.02 | -0.157 | 0.442 | 0.488 (inactive) | -0.865 | -0.637 | -0.463 | -0.862 | -0.429 | 0.437 | -0.431 | -0.95 | -0.517 | 0.125 | -0.736 | 0.454 | -0.309 | -0.349 | 0.729 | 0.342
6 | CN1C(=O)C2C=CC(C(O)C#Cc3ccccc3)N(N3CCCCC3)C2C1=O (stereo not given) | 1.68 | 1.01 | 1.09 | 0.762 (inactive) | 0.945 | 0.216 | 0.568 | 0.731 | 0.0369 | 1.18 | -1.16 | -0.451 | 0.414 | 1.19 | 0.657 | 0.234 | 0.668 | 0.564 | 0.494 | 1.04
7 | CCCc1cc2c(n1Cc1cc(F)cc(F)c1)C(C)C1CN(C(=O)c3ccccc3)C(C)(C(=O)OC)C21 (stereo not given) | 1.01 | 1.28 | 1.33 | -3.1 (inactive) | 1.21 | 1.07 | 0.0159 | 0.899 | 0.215 | 1.27 | 1.35 | -2.24 | 0.225 | 2.31 | 0.813 | 0.36 | -0.148 | 0.363 | 2.6 | 2.34
8 | [N-]=[N+]=Nc1ccccc1[C@@H]1OC(c2ccc(OCCCO)cc2)=N[C@]1(Cc1ccccc1)C(=O)N1CCOCC1 | 0.839 | 1.05 | 1.11 | -1.15 (inactive) | 1.39 | 1.28 | 0.308 | 1.16 | 0.284 | 0.904 | 1.44 | -1.41 | 0.425 | 1.65 | 0.959 | 0.72 | 0.315 | 0.314 | 1.21 | 1.3
9 | COC(=O)C(CC#Cc1ccc2c(c1)[C@]1(C(=O)N2)[C@H](C(=O)Nc2nc3ccccc3s2)[C@H]2C(=O)O[C@H](c3ccccc3)[C@H](c3ccccc3)N2[C@@H]1c1ccccc1OCCO)C(=O)OC | 1.61 | 0.473 | 0.561 | 1.44 (inactive) | 0.904 | 1.24 | 0.282 | 0.701 | 0.193 | 0.303 | 1.17 | -2.55 | 0.286 | 1.42 | 0.504 | -0.0346 | 0.257 | 0.733 | 1.01 | 2.31
10 | COc1cc2c(cc1OC)CN(C(=O)[C@H]1[C@@H]3C(=O)O[C@@H](c4ccccc4)[C@@H](c4ccccc4)N3[C@@H](c3ccc(O)cc3)[C@]13C(=O)Nc1ccc(C#CCCO)cc13)CC2 | 0.957 | 0.0325 | 0.481 | 0.0673 (inactive) | 0.398 | 0.0837 | -0.0179 | 0.249 | -0.0546 | 0.224 | 1.4 | -0.838 | -0.0265 | 0.382 | 0.0412 | -0.0403 | -0.0553 | -0.472 | 0.469 | 1.04
11 | C=CC[C@]1(C(=O)NCCCOC)N=C(c2ccc(OCCCO)cc2)O[C@H]1c1ccccc1CN=[N+]=[N-] | 1.17 | 1.45 | 1.17 | 0.822 (inactive) | 0.944 | 1.22 | 0.0673 | 0.612 | 0.496 | 1.21 | 0.091 | -2.09 | 0.593 | 2.12 | 0.988 | 0.0509 | 0.228 | 1.53 | 1.95 | 1.14
